PABP polyA inh: PABP poly(A) RNA binding inhibitors, primary screen, biochemical, fluorescence polarization, uHTS; Polyadenylate-binding protein 1 (Homo sapiens), P11940; calls only at 35 µM; hit rate 1% among 290,000;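 also: calls also rest on retests at 20 µM and on dose response follow-up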
eIF4H FP inh: human eIF4H binding inhibitors, primary screen, translation initiation inhibitor project, biochemical, uHTS, fluorescence polarization; Eukaryotic translation initiation factor 4H (Homo sapiens), Q15056; eIF4H fluorescence polarization binding assay; inhibition, % at 35 µM; hit rate 0.94% among 290,000;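 also: calls also rest on retests at 20 µM and on dose response follow-up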
PABP1 MLLE inh: inhibitors of PABP1 MLLE–PAM2 peptide binding, primary screen, biochemical, fluorescence polarization, FITC-PAM2, GST-MLLE; Polyadenylate-binding protein 1 (Homo sapiens), P11940; inhibition, % at 20 µM; hit rate 0.36% among 360,000; AID 588489, 2011; in the data active = inhibition above about 35%, passing the limit was not always enough;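 also: plate controls were DMSO wells with GST-MLLE for no effect and wells lacking GST-MLLE protein for full effect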
AI-2 QS mod: Vibrio harveyi AI-2 quorum sensing modulators, primary screen, JMH597 strain, luminescence/OD600 ratio. activity change, % at 7.5 µM. AID 2094, 2009. hit rate 0.4% among 300,000. Vibrio harveyi JMH597 AI-2 luminescence/OD600 ratio, 9 h; stronger effect = lower value; strain lacks LuxN and CqsS sensors; 0 = neutral-control median; in the data active = activity change below about -75%, passing the limit was not always enough; inconclusive = no clear call, values can overlap the other calls;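 also: luminescence divided by OD600 gain over 9 h not by final OD600 alone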
ABCB6 inh MLPCN: ABCB6 transporter inhibitors, primary screen, K562-ABCB6 cells, flow cytometry, MLPCN library. ATP-binding cassette sub-family B member 6 (Homo sapiens), Q9NP58. K562-ABCB6 porphyrin accumulation, 1 h; stronger effect = lower value. fluorescence ratio to DMSO, % at 10 µM. hit rate 0.19% among 360,000;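 active = fluorescence ratio to DMSO below 75%, the collection mean minus 3 SD; inconclusive = too few cells collected in the well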;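 also: signal is porphyrin accumulated inside mitochondria; 100% equals median channel fluorescence of DMSO control wells; lower ratio means ABCB6 inhibition with less porphyrin fluorescence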
Target sequence (Q9NP58 whole entry, looked up): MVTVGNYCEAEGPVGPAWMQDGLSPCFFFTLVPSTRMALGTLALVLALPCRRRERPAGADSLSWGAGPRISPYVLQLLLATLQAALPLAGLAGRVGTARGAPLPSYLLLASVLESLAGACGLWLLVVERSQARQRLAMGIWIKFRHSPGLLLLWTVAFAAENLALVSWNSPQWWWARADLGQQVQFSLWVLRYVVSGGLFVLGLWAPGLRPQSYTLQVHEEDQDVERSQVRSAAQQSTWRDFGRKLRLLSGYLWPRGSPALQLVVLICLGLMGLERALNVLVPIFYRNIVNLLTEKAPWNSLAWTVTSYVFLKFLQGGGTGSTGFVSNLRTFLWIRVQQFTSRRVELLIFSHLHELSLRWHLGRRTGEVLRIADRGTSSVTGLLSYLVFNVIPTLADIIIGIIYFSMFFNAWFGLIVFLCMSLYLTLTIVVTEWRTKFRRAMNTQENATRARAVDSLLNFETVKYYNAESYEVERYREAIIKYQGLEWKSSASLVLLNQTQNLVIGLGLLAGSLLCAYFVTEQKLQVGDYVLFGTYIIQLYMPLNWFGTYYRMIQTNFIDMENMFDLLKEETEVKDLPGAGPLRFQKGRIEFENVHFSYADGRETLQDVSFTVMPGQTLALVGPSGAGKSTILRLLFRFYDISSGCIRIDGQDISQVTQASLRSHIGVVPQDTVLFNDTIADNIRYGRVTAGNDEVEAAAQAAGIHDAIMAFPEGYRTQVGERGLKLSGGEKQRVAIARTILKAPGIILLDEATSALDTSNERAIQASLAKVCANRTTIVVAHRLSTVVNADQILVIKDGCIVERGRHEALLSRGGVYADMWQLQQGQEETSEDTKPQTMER
PHOSPHO1 block: PubChem AID 1565. Phosphoethanolamine/phosphocholine phosphatase (Homo sapiens), Q8TCT1. recombinant PHOSPHO1, absorbance phosphatase assay. inhibition, % at 13.3 µM. hit rate 1.1% among 290,000; in the data active = inhibition above about 60%
* marks the source's active call; other numbers are inactive results; i = inactive; ? = inconclusive; . = no result given; + = active, no number. A selection: hits, their analogues and other compounds. The true share with any hit is near 2.6%. Unless noted, no rule for the calls is given here.

SMILES	PABP polyA inh	eIF4H FP inh	PABP1 MLLE inh	AI-2 QS mod	ABCB6 inh MLPCN	PHOSPHO1 block
O=[N+]([O-])c1ccc(C(c2ccc([N+](=O)[O-])cc2)c2ccc([N+](=O)[O-])cc2)cc1	.	.	-3	.	97	.
CC(=O)N1CCCSC1=Nc1ccccc1	i	0	7	8	91	25
CCOc1ccccc1N=C1SCCCN1C	.	.	-105	4	103	92*
O=C1NC(=O)C(=Cc2ccccc2[N+](=O)[O-])C(=O)N1	.	.	31	.	95	.
CCCCN1C(=O)/C(=C\c2ccco2)C(=O)N(CCc2ccccc2)C1=O	+	?	-36	14	106	-23
CN(Cc1cccc(-c2ccncc2)c1)C(=O)Oc1ccc([N+](=O)[O-])cc1	.	.	.	.	97	.
COc1ccc(OC)c(N=Cc2c(O)n(Cc3ccccc3)c(=S)[nH]c2=O)c1	+	35*	-30	17	109	27
CN(C)C1C(=O)C(C(N)=O)=C(O)C2(O)C(=O)C3=C(O)c4c(O)cccc4C(C)(O)C3CC12 (configuration not stated)	+	81*	0	-37	99	0
CC12CCC(O)CC1CCC1C2CCC2(C)C(C(=O)CO)CCC12 (configuration not stated)	.	.	9	.	100	.
CCOC(=O)c1cc2cc(OC)ccc2n1C1CCN(Cc2ccccc2)CC1	.	.	.	.	98	.
CN(C)[C@@H]1C(=O)C(C(N)=O)=C(O)[C@@]2(O)C(=O)C3=C(O)c4c(O)cccc4[C@@](C)(O)[C@H]3C[C@@H]12	.	.	.	38	.	.
COc1ccc(CN2C(=O)NC(=O)/C(=C/c3ccc(OC)c(OC)c3OC)C2=O)cc1	i	69*	0	11	95	33
CN(C)c1ccc(C=C2C(=O)NC(=O)NC2=O)cc1[N+](=O)[O-]	i	2	31	-3	97	-16
C=CCn1c(O)c(C=Nc2ccc(F)cc2)c(=O)[nH]c1=O	i	6	-3	-6	101	14
c1ccc(P(c2ccccc2)c2ccccn2)cc1	i	-3	39*	.	97	28
O=C1NC(=S)NC(=O)C1=Cc1cccc2cc3ccccc3cc12	i	98	40*	.	104	-116
CN1C(=O)/C(=C\c2ccc(Br)s2)C(=O)NC1=S	i	12	-10	?	102	-6
CN(C)c1ccc(C=C2C(=O)NC(=S)NC2=O)cc1[N+](=O)[O-]	i	15	40*	13	88	-127
O=C(CSC1c2ccccc2-c2ccccc21)N/N=C/c1ccccc1O	i	6	40*	14	102	2
O=c1[nH]c2ccccc2n1C1CCN(C(c2cc3ccccc3o2)c2nnnn2Cc2ccccc2)CC1 (configuration not stated)	.	.	-3	.	98	.
O=C1NC(=O)N(Cc2ccc(F)cc2)C(=O)/C1=C\C=C\c1ccco1	?	?	-70	25	95	32
CCCCN1C(=O)/C(=C/C=C/c2ccco2)C(=O)NC1=S	+	72*	-92	3	106	-11
O=C(N/N=C/c1c(O)n(Cc2ccco2)c(=O)[nH]c1=O)c1ccccc1O	i	53*	-57	8	94	18
CCCCC(=O)N/N=C/c1c(O)n(Cc2ccco2)c(=O)[nH]c1=O	+	86	-35	15	101	11
CC(C)c1onc(C(=O)N2CCC3(CC2)OCCO3)c1[N+](=O)[O-]	i	0	-14	-5	92	64*
SMILES	PABP polyA inh	eIF4H FP inh	PABP1 MLLE inh	AI-2 QS mod	ABCB6 inh MLPCN	PHOSPHO1 block
COCCCNC(=O)c1c(NC(=O)c2ccccc2Cl)n(Cc2ccccc2)c2nc3ccccc3nc12	i	42*	-12	11	94	18
CC(C)(C)C(=O)c1cn(CC(=O)NCc2ccco2)c2ccccc12	+	-10	-143	22	102	-11
CSCCC(c1nnnn1-c1ccc2c(c1)OCCO2)N1CCC(n2c(=O)[nH]c3ccccc32)CC1 (configuration not stated)	.	.	14	.	94	.
CCOC(=O)[C@]12Cc3cc4ccccc4cc3[C@H]1N(Cc1ccccc1)C(=O)c1ccccc12	.	.	.	.	96	.
Cn1cnc([N+](=O)[O-])c1Sc1ccc([N+](=O)[O-])cc1	i	19	47*	-60	94	-10
C=CC12CN(C)C3C4COC(CC41)C1(C(=O)Nc4ccccc41)C32 (configuration not stated)	.	.	-10	.	103	.
C1=C(c2c[nH]c3ccccc23)CCNC1	+	95*	.	4	.	-2
CCOC(=O)COc1ccc(/C=C2\C(=O)NC(=S)N(c3ccc(OC)cc3)C2=O)cc1OC	i	-6	39*	10	96	11
CCOC(=O)C1CCN(/C=C2/C(=O)NC(=S)N(c3cccc(OC)c3)C2=O)CC1	i	-13	-5	14	103	-25
CN1CCN(c2nc3ccccn3c(=O)c2C=C2C(=O)N(C)C(=O)N(C)C2=O)CC1	+	?	2	19	97	-1
Cc1ccc(CN2CCC3CCC(C3)C2)c(O)c1 (configuration not stated)	.	.	15	.	101	.
O=C1NC(=O)N(Cc2ccccc2)C(=O)/C1=C\c1ccco1	i	?	-57	12	102	-6
CC(C)N1CC=C(c2c[nH]c3ccccc23)CC1	i	-1	-2	8	111	14
COc1c(OP2(=S)OCC(C)(C)CO2)cnn(C2CCCCC2)c1=O	.	.	-4	.	98	.
O=C1C=C2c3ccccc3CC(C(=O)O)C2CC1 (configuration not stated)	.	.	-9	.	97	.
CCOC(=O)c1c(C)c(P(=S)(N2CCOCC2)N2CCOCC2)n(C)c1C	i	-9	21	6	95	61*
COC(=O)CSC1=NP(=S)(SCC(=O)OC)N2CCCC2=C1C#N (configuration not stated)	i	1	8	.	112	67*
COP(=S)(OC)SCN1C(=O)c2ccccc2C1=O	i	3	28	19	94	77*
